Test results published in PubChem BioAssay (EPA / NIEHS).
Inconclusive results are not listed. Calls of active or inactive are those of the source. Rule for the calls, unless noted: active = hit-call score of the fitted dose curve at least 0.9, where 1 is the maximum; inconclusive = response in the unintended direction; inactive = score below 0.9. Peptide text beside a SMILES is read from it.

What was measured:
[1] = molecular target: human Peroxisome Proliferator-activated Receptor alpha (PPARa), PPARA (gene 5465) (UniProt Q07869); test: ATG_PPARa_TRANS: Attagene TRANS-FACTORIAL HepG2 Assay for human Peroxisome Proliferator-activated Receptor alpha (PPARa) (AID 2283001)
How it was run: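 Cells (HepG2) are transfected with multiple reporter transcription units, exposed to chemical for 24 h, then total RNA is reverse-transcribed and amplified. Labelled products are quantified by capillary electrophoresis; induction is referenced to DMSO.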

[2] = molecular target: Peroxisome proliferator-activated receptor gamma (Homo sapiens) (UniProt P37231); test: ATG_PPARg_TRANS: Attagene TRANS-FACTORIAL HepG2 Assay for human Peroxisome Proliferator-activated Receptor-gamma (PPARg) (AID 2283007)
How it was run: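 HepG2 cells are transiently transfected with GAL4-UAS reporter units driven by chimeric NR-Gal4 fusions and dosed for 24 h. Reporter mRNA is quantified by RT-PCR, 6-FAM labelling, HpaI digestion and capillary electrophoresis. Induction is scored against DMSO.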

[3] = molecular target: human RAR-related Orphan Receptor beta (RORb), RORB (gene 6096) (UniProt Q92753); test: ATG_RORb_TRANS: Attagene TRANS-FACTORIAL HepG2 Assay for human RAR-related Orphan Receptor beta (RORb) (AID 2283010)
How it was run: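 Read-out is reporter mRNA induction, quantified by RT-PCR with fluorescent capillary electrophoresis, 24 h post-dose in transiently transfected HepG2 expressing exogenous NR-Gal4 chimera. Activity fitted upward versus DMSO.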

[4] = molecular target: human RAR-related Orphan Receptor gamma (RORg), RORC (gene 6097) (UniProt P51449); test: ATG_RORg_TRANS: Attagene TRANS-FACTORIAL HepG2 Assay for human RAR-related Orphan Receptor gamma (RORg) (AID 2283011)
How it was run: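 Reporter transcripts from a transfected RORg-GAL4 chimera in HepG2 cells were quantified 24 h after dosing by RT-PCR, 6-FAM labelling, HpaI digestion and capillary electrophoresis; increases over DMSO baseline were fitted.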

[5] = molecular target: human Thyroid Receptor alpha (THRa1), THRA (gene 7067) (UniProt P10827); test: ATG_THRa1_TRANS: Attagene TRANS-FACTORIAL HepG2 Assay for human Thyroid Receptor alpha (THRa1) (AID 2283014)
How it was run: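 Transcripts from GAL4-UAS-driven reporters, measured after 24 h compound exposure by RT-PCR plus capillary electrophoresis of 6-FAM-labeled fragments, were fitted for gain of signal relative to DMSO. Cells: transiently transfected HepG2 expressing NR-Gal4 chimeras.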

[6] = molecular target: human Peroxisome Proliferator-activated Receptor delta (PPARd), PPARD (gene 5467) (UniProt Q03181); test: ATG_PPARd_TRANS: Attagene TRANS-FACTORIAL HepG2 Assay for human Peroxisome Proliferator-activated Receptor delta (PPARd) (AID 2283002)
How it was run: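 Multiplexed trans-activation format: HepG2 liver cells expressing exogenous NR-Gal4 chimeras and GAL4-UAS reporters were exposed for 24 h. Reporter mRNA was detected by RT-PCR with capillary electrophoresis fluorescence; activity fitted as gain of signal relative to DMSO.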

[7] = molecular target: Retinoic acid receptor alpha (Homo sapiens) (UniProt P10276); test: ATG_RARa_TRANS: Attagene TRANS-FACTORIAL HepG2 Assay for human Retinoic Acid Receptor alpha (RARa) (AID 2283005)
How it was run: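 HepG2 cells transiently transfected with multiple reporter units expressing chimeric RARα-GAL4 fusion, with GAL4-UAS-driven reporters. After 24 h compound exposure, reporter mRNA induction quantified by RT-PCR and capillary electrophoresis with fluorescent labeling; gain-of-signal fitted relative to DMSO control.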

[8] = molecular target: Nuclear receptor subfamily 1 group I member 2 (Homo sapiens) (UniProt O75469); test: ATG_PXR_TRANS: Attagene TRANS-FACTORIAL HepG2 Assay for human Pregnane X Receptor (PXR) (AID 2283008)
How it was run: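 Multiplexed TRANS reporter panel in HepG2; this component tracks PXR-Gal4-driven reporter mRNA after 24 h dosing, measured by RT-PCR with capillary electrophoresis fluorescence, fitted against DMSO.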

[9] = molecular target: human Retinoid X Receptor beta (RXRb), RXRB (gene 6257) (UniProt P28702); test: ATG_RXRb_TRANS: Attagene TRANS-FACTORIAL HepG2 Assay for human Retinoid X Receptor beta (RXRb) (AID 2283013)
How it was run: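 Readout is reporter transcript induction after 24 h dosing. It is measured by RT-PCR of total RNA followed by fluorescent capillary electrophoresis. HepG2 liver cells carry transfected multiple reporter units driven by an exogenous RXRb-Gal4 fusion; activity is relative to DMSO.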

[10] = molecular target: human Retinoic Acid Receptor beta (RARb), RARB (gene 5915) (UniProt P10826); test: ATG_RARb_TRANS: Attagene TRANS-FACTORIAL HepG2 Assay for human Retinoic Acid Receptor beta (AID 2283004)
How it was run: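 Induction of reporter mRNA from a chimeric RARb-Gal4 construct was measured by RT-PCR, FAM labelling, HpaI digestion and capillary electrophoresis. Measurements followed 24 h compound treatment of transiently transfected human HepG2 liver cells, with DMSO as baseline.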

[11] = molecular target: Retinoic acid receptor RXR-alpha (Homo sapiens) (UniProt P19793); test: ATG_RXRa_TRANS: Attagene TRANS-FACTORIAL HepG2 Assay for human Retinoid X Receptor alpha (RXRa) (AID 2283012)
How it was run: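 TRANS format reporting activity of exogenous RXRa-Gal4 chimera in transiently transfected HepG2, 24 h exposure. Reporter transcripts quantified by RT-PCR with capillary electrophoresis, with gain of signal scored relative to DMSO.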

[12] = read-out: Intercellular Adhesion Molecule 1 (ICAM1), ICAM1 (gene 3383); test: BSK_3C_ICAM1: BioMAP Diversity Plus: 3C Assay for Intercellular Adhesion Molecule 1 (ICAM1) Biomarker Activity (AID 2283003; active = hit-call score of the fitted dose curve at least 0.9, where 1 is the maximum; inactive = score below 0.9); settings: primary human endothelial cells (HUVEC); actives raise or lower the signal
How it was run: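 ELISA readout of ICAM1 in human umbilical vein endothelial cells in the 3C system, taken 24 h post-dose. Gain or loss of signal versus DMSO was fitted in both directions, with SRB total-protein staining run in parallel.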

[13] = BSK_3C_Proliferation: Cell Proliferation Assessment in the BioMAP Diversity Plus: 3C Assay (AID 2283006; active = hit-call score of the fitted dose curve at least 0.9, where 1 is the maximum; inactive = score below 0.9); settings: primary human endothelial cells (HUVEC)
How it was run: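 Proliferation as total protein: sulforhodamine B (0.1%) stain of TCA-fixed subconfluent human umbilical vein endothelial cells, absorbance 560 nm, 48 h after dosing. Activity fitted in both directions against DMSO baseline.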

[14] = molecular target: human Retinoic Acid Receptor gamma (RARg), RARG (gene 5916) (UniProt P13631); test: ATG_RARg_TRANS: Attagene TRANS-FACTORIAL HepG2 Assay for human Retinoic Acid Receptor gamma (RARg) (AID 2283009)
How it was run: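 Transactivation of exogenous RARg-Gal4 fusion measured as reporter transcript induction after 24 h in transfected HepG2 cells. RNA reverse-transcribed, amplified, fluorescently labeled and resolved by capillary electrophoresis; increase relative to DMSO.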

[15] = read-out: E-selectin (Homo sapiens) (UniProt P16581); test: BSK_3C_Eselectin: BioMAP Diversity Plus: 3C Assay for Eselectin Biomarker Activity (AID 2283015; active = hit-call score of the fitted dose curve at least 0.9, where 1 is the maximum; inactive = score below 0.9;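 note: cell surface E-selectin protein quantified by ELISA 24 h after dosing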); settings: primary human endothelial cells (HUVEC); actives raise or lower the signal
How it was run: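 E-selectin ELISA readout, fitted bidirectionally relative to DMSO, taken 24 h post-dosing in HUVEC cultures of the 3C system. Overt cytotoxicity tracked with sulforhodamine B staining of parallel wells.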

[16] = read-out: Interleukin-1 alpha (IL1a), IL1A (gene 3552); test: BSK_BE3C_IL1a: BioMAP Diversity Plus: BE3C Assay for Interleukin-1 alpha (IL1a) Biomarker Activity (AID 2283016; active = hit-call score of the fitted dose curve at least 0.9, where 1 is the maximum; inactive = score below 0.9); settings: primary human bronchial epithelial cells; actives raise or lower the signal
How it was run: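 IL-1a measured by ELISA after 24 h treatment of human primary bronchial epithelial cells, with gain or loss of signal fitted versus DMSO. Parallel cultures stained with SRB gauge overt cytotoxicity.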

[17] = read-out: Monocyte Chemoattractant Protein-1 (MCP1), CCL2 (gene 6347); test: BSK_3C_MCP1: BioMAP Diversity Plus: 3C Assay for Monocyte Chemoattractant Protein-1 (MCP1) Biomarker Activity (AID 2283017; active = hit-call score of the fitted dose curve at least 0.9, where 1 is the maximum; inactive = score below 0.9); settings: primary human endothelial cells (HUVEC); actives raise or lower the signal
How it was run: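 MCP-1 was measured by ELISA 24 h after dosing in primary HUVEC 3C cultures and fitted in both directions relative to DMSO; cytotoxicity was checked by SRB total-protein staining in parallel wells.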

[18] = read-out: Monocyte Chemoattractant Protein-1 (MCP1), CCL2 (gene 6347); test: BSK_4H_MCP1: BioMAP Diversity Plus: 4H Assay for Monocyte Chemoattractant Protein-1 (MCP1) Biomarker Activity (AID 2283018; active = hit-call score of the fitted dose curve at least 0.9, where 1 is the maximum; inactive = score below 0.9); settings: primary human endothelial cells (HUVEC); actives raise or lower the signal
How it was run: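 ELISA of MCP-1 (CCL2) 24 h after chemical dosing of HUVEC in the BioMAP 4H system. Gain or loss versus DMSO fitted; parallel SRB staining (560 nm) tracked overt cytotoxicity.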

[19] = read-out: Human Leukocyte Antigen - DR isotype (HLADR), HLA-DRA (gene 3122); test: BSK_3C_HLADR: BioMAP Diversity Plus: 3C Assay for Human Leukocyte Antigen - DR isotype (HLADR) Biomarker Activity (AID 2283019; active = hit-call score of the fitted dose curve at least 0.9, where 1 is the maximum; inactive = score below 0.9;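 note: ELISA of cell-surface HLA-DR on HUVEC 24 h after dosing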); settings: primary human endothelial cells (HUVEC); actives raise or lower the signal
How it was run: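 Bidirectional fitting against DMSO was applied to the HLA-DR ELISA signal from human umbilical vein endothelial cells, 24 h post-dose. Cytotoxicity came from parallel SRB total-protein staining; 3C proliferation was counted by SRB at 48 h.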

Measured: AC50

human RAR-related Orphan Receptor beta (RORb), RORB (gene 6096), sequence (Q92753 whole entry, looked up, the tested form may be a part): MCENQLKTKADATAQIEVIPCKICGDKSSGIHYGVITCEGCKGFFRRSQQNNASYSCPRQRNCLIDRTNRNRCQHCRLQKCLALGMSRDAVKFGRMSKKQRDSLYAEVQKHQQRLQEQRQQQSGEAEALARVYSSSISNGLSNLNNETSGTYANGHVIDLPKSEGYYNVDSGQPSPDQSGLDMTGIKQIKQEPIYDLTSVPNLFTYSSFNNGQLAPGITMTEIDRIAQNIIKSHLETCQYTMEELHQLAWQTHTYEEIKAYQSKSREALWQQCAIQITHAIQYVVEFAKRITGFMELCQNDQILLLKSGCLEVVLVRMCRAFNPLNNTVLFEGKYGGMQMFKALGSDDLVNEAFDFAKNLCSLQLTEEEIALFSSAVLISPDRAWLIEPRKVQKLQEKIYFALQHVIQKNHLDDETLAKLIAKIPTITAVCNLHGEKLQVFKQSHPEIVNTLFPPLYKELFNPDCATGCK
Retinoic acid receptor RXR-alpha (Homo sapiens), sequence (P19793 whole entry, looked up, the tested form may be a part): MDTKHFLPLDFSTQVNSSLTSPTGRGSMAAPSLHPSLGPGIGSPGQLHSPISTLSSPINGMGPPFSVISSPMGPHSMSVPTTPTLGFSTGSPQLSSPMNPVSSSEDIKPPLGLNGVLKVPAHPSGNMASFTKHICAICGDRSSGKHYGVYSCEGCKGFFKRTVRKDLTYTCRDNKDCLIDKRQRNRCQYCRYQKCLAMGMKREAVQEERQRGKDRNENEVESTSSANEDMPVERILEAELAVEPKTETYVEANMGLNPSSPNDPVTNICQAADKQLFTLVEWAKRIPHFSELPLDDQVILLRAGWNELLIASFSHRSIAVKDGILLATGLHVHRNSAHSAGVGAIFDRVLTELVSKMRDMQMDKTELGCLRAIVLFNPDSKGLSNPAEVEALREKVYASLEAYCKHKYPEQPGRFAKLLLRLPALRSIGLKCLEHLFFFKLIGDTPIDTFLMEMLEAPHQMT
human Retinoic Acid Receptor beta (RARb), RARB (gene 5915), sequence (P10826 whole entry, looked up, the tested form may be a part): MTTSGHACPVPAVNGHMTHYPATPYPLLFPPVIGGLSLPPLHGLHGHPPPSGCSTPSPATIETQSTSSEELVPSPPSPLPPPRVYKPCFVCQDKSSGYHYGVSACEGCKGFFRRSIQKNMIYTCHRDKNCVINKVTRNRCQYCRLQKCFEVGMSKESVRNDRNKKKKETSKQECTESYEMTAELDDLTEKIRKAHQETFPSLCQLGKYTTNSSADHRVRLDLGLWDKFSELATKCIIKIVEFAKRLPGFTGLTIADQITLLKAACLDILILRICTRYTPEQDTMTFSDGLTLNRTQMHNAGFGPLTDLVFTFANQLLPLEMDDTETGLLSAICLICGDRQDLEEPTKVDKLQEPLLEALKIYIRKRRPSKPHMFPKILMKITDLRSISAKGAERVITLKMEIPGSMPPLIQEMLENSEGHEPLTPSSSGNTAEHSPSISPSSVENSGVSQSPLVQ
human Peroxisome Proliferator-activated Receptor delta (PPARd), PPARD (gene 5467), sequence (Q03181 whole entry, looked up, the tested form may be a part): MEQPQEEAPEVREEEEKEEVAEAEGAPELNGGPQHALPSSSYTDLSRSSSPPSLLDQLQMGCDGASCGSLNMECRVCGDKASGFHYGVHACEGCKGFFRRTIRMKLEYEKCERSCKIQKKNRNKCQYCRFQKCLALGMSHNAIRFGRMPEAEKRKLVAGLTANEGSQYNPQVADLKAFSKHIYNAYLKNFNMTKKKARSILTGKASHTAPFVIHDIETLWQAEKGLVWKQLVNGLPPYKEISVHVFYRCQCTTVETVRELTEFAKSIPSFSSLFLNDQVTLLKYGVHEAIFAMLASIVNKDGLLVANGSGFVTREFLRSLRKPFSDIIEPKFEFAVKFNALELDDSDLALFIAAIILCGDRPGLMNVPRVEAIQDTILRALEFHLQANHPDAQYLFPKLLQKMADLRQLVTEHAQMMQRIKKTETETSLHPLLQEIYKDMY
human RAR-related Orphan Receptor gamma (RORg), RORC (gene 6097), sequence (P51449 whole entry, looked up, the tested form may be a part): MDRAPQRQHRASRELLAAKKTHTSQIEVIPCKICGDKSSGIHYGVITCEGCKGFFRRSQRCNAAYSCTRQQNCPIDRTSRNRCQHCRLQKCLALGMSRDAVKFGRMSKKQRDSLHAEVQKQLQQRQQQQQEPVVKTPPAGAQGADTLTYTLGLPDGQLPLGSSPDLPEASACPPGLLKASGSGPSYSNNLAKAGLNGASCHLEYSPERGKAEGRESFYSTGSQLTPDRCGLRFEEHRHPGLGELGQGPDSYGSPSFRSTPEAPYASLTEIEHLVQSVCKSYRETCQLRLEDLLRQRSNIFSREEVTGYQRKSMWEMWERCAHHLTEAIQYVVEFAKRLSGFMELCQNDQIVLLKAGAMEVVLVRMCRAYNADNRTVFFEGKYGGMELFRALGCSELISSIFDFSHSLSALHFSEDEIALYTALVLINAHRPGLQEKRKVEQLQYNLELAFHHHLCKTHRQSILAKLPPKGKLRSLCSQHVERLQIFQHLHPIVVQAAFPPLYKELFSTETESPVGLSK
human Retinoic Acid Receptor gamma (RARg), RARG (gene 5916), sequence (P13631 whole entry, looked up, the tested form may be a part): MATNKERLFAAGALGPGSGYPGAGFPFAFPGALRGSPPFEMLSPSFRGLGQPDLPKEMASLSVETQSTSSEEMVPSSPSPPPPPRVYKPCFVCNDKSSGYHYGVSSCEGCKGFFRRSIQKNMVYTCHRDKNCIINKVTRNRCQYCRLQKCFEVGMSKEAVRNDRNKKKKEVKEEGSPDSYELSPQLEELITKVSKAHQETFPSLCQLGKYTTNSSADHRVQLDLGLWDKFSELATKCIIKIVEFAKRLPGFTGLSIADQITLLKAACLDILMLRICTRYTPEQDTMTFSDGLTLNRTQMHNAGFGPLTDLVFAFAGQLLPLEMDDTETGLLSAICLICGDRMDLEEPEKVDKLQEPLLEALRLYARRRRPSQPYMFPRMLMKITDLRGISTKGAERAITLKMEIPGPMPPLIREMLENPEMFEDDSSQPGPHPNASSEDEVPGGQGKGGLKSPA
human Retinoid X Receptor beta (RXRb), RXRB (gene 6257), sequence (P28702 whole entry, looked up, the tested form may be a part): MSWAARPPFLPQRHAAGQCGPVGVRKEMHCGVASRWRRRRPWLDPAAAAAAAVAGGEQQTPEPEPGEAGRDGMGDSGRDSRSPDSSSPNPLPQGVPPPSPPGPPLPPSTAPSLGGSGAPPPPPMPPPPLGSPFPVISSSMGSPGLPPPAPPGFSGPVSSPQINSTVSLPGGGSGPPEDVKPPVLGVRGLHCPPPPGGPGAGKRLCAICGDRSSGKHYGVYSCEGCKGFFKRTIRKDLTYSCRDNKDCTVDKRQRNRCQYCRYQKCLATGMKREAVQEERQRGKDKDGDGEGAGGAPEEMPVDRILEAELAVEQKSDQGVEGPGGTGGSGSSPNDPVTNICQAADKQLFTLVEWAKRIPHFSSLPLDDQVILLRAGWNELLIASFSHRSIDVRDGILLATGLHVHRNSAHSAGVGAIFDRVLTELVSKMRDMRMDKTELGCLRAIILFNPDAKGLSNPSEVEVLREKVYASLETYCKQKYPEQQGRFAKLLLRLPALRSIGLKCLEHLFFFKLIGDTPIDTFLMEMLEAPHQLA
human Thyroid Receptor alpha (THRa1), THRA (gene 7067), sequence (P10827 whole entry, looked up, the tested form may be a part): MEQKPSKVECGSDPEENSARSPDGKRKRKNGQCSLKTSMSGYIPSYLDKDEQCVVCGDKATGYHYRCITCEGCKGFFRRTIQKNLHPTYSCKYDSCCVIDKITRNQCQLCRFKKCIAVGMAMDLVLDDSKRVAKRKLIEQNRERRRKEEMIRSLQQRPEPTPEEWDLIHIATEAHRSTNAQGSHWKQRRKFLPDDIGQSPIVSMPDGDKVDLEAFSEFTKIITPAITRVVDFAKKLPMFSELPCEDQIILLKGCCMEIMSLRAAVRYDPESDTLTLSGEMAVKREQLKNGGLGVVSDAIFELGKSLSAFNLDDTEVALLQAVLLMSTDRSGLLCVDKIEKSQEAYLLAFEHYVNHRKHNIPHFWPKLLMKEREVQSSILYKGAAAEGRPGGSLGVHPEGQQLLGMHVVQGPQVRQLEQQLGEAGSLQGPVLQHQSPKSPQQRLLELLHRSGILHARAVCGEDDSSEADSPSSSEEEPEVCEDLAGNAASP
Peroxisome proliferator-activated receptor gamma (Homo sapiens), sequence (P37231 whole entry, looked up, the tested form may be a part): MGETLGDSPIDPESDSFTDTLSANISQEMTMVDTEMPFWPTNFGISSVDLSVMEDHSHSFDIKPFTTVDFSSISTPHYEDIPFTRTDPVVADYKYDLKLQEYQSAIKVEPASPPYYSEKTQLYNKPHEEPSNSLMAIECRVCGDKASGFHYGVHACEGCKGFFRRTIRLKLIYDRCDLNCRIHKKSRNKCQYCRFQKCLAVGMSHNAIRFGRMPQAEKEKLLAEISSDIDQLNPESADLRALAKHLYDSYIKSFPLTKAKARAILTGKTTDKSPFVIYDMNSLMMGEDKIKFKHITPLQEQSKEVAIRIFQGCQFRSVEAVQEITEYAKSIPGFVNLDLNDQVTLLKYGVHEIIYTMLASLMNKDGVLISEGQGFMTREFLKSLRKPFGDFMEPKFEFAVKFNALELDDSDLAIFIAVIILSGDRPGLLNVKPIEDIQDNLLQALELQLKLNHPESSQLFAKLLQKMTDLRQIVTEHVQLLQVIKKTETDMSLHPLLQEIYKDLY
Nuclear receptor subfamily 1 group I member 2 (Homo sapiens), sequence (O75469 whole entry, looked up, the tested form may be a part): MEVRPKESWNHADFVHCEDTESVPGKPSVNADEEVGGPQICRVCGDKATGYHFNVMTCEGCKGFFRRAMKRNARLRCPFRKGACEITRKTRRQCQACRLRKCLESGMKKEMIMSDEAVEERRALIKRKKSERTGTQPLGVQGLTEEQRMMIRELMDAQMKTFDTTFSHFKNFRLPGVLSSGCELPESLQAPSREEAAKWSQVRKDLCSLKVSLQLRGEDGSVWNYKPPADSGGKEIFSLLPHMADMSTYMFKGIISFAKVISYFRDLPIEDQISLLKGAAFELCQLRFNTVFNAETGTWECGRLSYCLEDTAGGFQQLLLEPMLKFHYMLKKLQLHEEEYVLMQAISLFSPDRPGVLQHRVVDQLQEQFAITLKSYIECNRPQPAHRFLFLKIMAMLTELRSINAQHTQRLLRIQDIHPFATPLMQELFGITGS

COC(Cc1ccccc1)OC
inactive: [1] | [2] | [3] | [4] | [5]

CC(C)c1cc(C(C)C)cc(C(C)C)c1
active: [8] 26.9 µM | [9] 0.399 µM
inactive: [6] | [7] | [2]

C=CC(=O)OCCCCCCCCCC
active: [2] 3.15 µM
inactive: [1] | [3] | [4] | [9] | [5]

CC(C)=NNC(N)=S
inactive: [6] | [10] | [8] | [4] | [11] | [9] | [5]

O=C1CCCCCCCCCCCN1
active: [8] 5.31 µM | [9] 33.8 µM
inactive: [6] | [12] | [13] | [14] | [15] | [16] | [17] | [18] | [19]

CC(C)(C)NC(=O)[C@H]1CC[C@H]2[C@@H]3CC[C@H]4NC(=O)C=C[C@]4(C)[C@H]3CC[C@]12C
inactive: [6] | [11]

COC(=O)[C@H](Cc1ccccc1)NC(=O)[C@@H](N)CC(=O)O (H-Asp-Phe-OMe)
inactive: [10] | [7] | [2] | [8] | [14] | [3] | [5]

CC(C=O)c1ccccc1 (stereo unspecified)
active: [8] 5.82 µM
inactive: [6] | [2] | [3] | [11] | [9]

Cc1noc(NS(=O)(=O)c2ccc(N)cc2)c1C
inactive: [10] | [7] | [5]

CC(C)C(=O)OCCOc1ccccc1
inactive: [6] | [2] | [3] | [4]

CCCCC1C(=O)N(c2ccccc2)N(c2ccccc2)C1=O
active: [2] 22.6 µM
inactive: [12] | [10] | [13] | [14] | [15] | [16] | [17] | [18] | [19]
